# Hits are enriched below; roughly 3.9% of the tested compounds scored in any of these assays.
# Autofluor counter = counter-screen for toxin protease inhibitors: compound fluorescence. compound autofluorescence counterscreen, microsphere flow cytometry; stronger effect = higher value. fluorescence intensity (test concentration not listed). actives 3.1% (n = 360,000). AID 624483; in the data active means fluorescence intensity above about 16000; inconclusive means no clear call, values can overlap the other calls
# Anthrax LF inh2 = Bacillus anthracis LF protease inhibitors, primary screen, biochemical, multiplex microsphere, MLPCN library; actives 0.12% (n = 360,000); inhibition, % at 10 µM; Lethal factor (Bacillus anthracis), P15917; multiplex microsphere protease cleavage assay; further: plate controls were buffer without enzyme for full effect and enzyme alone for no effect
# Target sequence (P15917 whole entry, looked up): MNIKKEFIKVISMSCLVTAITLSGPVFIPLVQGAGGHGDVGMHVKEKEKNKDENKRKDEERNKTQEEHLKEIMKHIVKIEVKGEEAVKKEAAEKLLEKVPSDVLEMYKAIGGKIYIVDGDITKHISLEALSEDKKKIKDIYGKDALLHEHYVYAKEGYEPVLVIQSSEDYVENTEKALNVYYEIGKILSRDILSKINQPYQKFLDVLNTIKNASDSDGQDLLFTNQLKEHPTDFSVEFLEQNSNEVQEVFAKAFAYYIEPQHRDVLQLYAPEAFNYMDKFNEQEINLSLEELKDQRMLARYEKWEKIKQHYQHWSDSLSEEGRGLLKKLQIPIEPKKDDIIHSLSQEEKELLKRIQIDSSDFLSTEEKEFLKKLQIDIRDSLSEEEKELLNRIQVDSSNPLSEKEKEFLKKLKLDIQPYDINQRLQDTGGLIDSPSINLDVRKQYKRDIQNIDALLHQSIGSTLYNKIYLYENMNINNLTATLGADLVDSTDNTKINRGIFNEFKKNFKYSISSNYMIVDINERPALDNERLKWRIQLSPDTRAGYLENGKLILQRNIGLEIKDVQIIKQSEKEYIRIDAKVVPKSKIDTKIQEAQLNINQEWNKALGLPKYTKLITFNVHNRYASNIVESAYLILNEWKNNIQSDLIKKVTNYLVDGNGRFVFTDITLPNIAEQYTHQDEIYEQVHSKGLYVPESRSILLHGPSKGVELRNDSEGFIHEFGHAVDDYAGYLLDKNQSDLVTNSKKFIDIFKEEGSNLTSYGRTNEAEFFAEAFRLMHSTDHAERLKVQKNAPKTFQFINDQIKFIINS
# SARS 3CLpro inh = SARS-CoV 3CLpro protease inhibitors, primary screen, biochemical, quenched FRET | inhibition, % at 6 µM | recombinant SARS-CoV 3CLpro, quenched FRET peptide cleavage | actives 0.14% (n = 290,000); in the data active means inhibition above about 12%
# BoNT A protease = BoNT/A light chain protease inhibitors, primary screen, biochemical, flow cytometry, MLPCN library; AID 588499, 2011; actives 0.17% (n = 360,000); inhibition, % at 10 µM; multiplex microsphere protease substrate cleavage; Botulinum neurotoxin type A light chain protease (Clostridium botulinum A str. ATCC 3502); further: plate controls were buffer without enzyme for full effect and enzyme alone for no effect
# BoNT F protease = BoNT/F light chain protease inhibitors, primary screen, biochemical, flow cytometry, MLPCN library | Multiplex microsphere protease cleavage assay | inhibition, % at 10 µM | AID 588497, 2011 | Botulinum neurotoxin type F light chain protease (Clostridium botulinum) | actives 0.22% (n = 360,000); in the data active means inhibition above about 35%, passing the limit was not always enough; inconclusive means no clear call, values can overlap the other calls; further: plate controls were buffer without enzyme for full effect and enzyme alone for no effect
# CCHF vOTU inh = CCHFV vOTU protease inhibitors, primary screen, biochemical, Pep-AMC substrate, fluorescence. inhibition, % at 11.5 µM. actives 0.55% (n = 370,000). Crimean-Congo hemorrhagic fever virus L polyprotein viral ovarian tumor (vOTU) protease …. AID 651958, 2012; in the data active means inhibition above about 30%; further: 0% = vehicle wells with enzyme and 100% = no enzyme wells
# An asterisk follows results filed as active; ? = inconclusive; nt = no result shown. Unless noted, no stated cut-off is given here; in the data, active means inhibition above about 30%; inconclusive means no clear call, values can overlap the other calls; inactive means below that.
SMILES,Autofluor counter,Anthrax LF inh2,SARS 3CLpro inh,BoNT A protease,BoNT F protease,CCHF vOTU inh
C(=N\n1cnnc1)/c1ccc(-c2ccccc2)cc1,3094,-7.8,-0.9,-0.8,0.1,17.8
Cc1ccc(NC(=O)CN2C(=O)S/C(=C/c3ccc(-c4cc(C(=O)O)ccc4C)o3)C2=O)cc1C,16807*,-4.5,7.8,-0.2,-1.1,6.6
Cn1ccc2c(-c3cccc(C=O)c3)cc3c(c21)C1CCC3C1 (centres undefined),4170,-7.0,nt,1.2,0.8,2.4
CCN1/C(=C\C(=S)Nc2ccccc2)Sc2ccccc21,3324,-5.0,2.8,39.1*,-44.8,1.4
O=C1CC(C(=O)Nc2ccccc2)C2(CCCC2)O1 (centres undefined),6305,-12.7,-6.0,0.9,4.7,-0.4
COC(=O)c1ccc2c(=O)n(Cc3ccco3)c(SCC(=O)Nc3ccc(C)c(Cl)c3)nc2c1,23373*,-2.0,-3.5,-0.6,-0.9,14.5
O=C(NNc1ccccc1[N+](=O)[O-])Nc1ccccc1,20435*,0.5,2.5,?,-0.7,nt
CCSc1nnc(NC(=O)c2cccs2)s1,22159*,2.3,4.0,1.0,0.1,7.2
CCCc1ccc(C(=O)N2CCN(c3ccccc3OCC)CC2)cc1,25022*,-0.5,2.9,-2.7,-8.5,5.9
Cc1ccnc(Sc2ccc([N+](=O)[O-])cc2[N+](=O)[O-])n1,21298*,-0.6,-0.3,-1.4,0.2,9.3
COc1ccccc1CNc1nc2nc(C)c(Cl)c(=O)n2[nH]1,21476*,-4.0,-5.6,?,1.0,6.8
O=C(Cc1cccs1)N1CCC2(CC1)OCCO2,20223*,-0.5,2.6,-1.9,-0.9,2.6
CCOc1cc(CNn2nnnc2N)ccc1OCC(=O)NC(C)(C)C,16985*,-0.2,-2.4,-1.6,-4.3,-4.7
Cc1cc2c(nc1C)CCCN2S(=O)(=O)c1ccccc1,nt,nt,nt,nt,nt,0.9
CCC(Sc1nc2cc(OC)c(OC)cc2c(=O)n1Cc1ccco1)C(=O)NCCOC (centres undefined),9697,-15.9,-2.4,-2.0,-18.6,-0.5
O=C(OC12CCCN(C1)/C(=C/c1ccc(Cl)cc1)C2)c1ccco1 (centres undefined),nt,nt,nt,nt,nt,1.9
CCOC(=O)c1ccc(NC(=O)Nc2ccc3c4c(cccc24)C(=O)N3CC)cc1,21257*,0.5,1.1,-1.7,-2.2,6.9
Cc1cc2cc(C(c3nnnn3CC3CCCO3)N3CCCc4ccccc43)c(=O)[nH]c2cc1C (centres undefined),24311*,0.9,1.2,0.8,-10.7,7.2
O=C(CSc1nnc(CNc2ccc(Cl)cc2)o1)Nc1nc2ccccc2s1,25121*,-1.8,2.2,?,-7.3,-2.0
CC(=O)c1cc(NC(=O)c2cccc(C(F)(F)F)c2)c(=O)oc1C,4376,3.3,2.6,0.2,1.7,7.6
Cc1nn(-c2ccccc2)c(C)c1C=NNC(=O)CSc1nc2ccccc2n1C,nt,nt,nt,nt,nt,13.3
COc1ccc(C(=O)Nc2cc([N+](=O)[O-])ccc2N2CCN(C)CC2)cc1,19500*,-3.7,-0.4,1.7,0.1,-1.8
CCOCC(=O)Nc1nc2ccc(C)cc2s1,2953,-1.2,-0.9,-0.6,1.3,15.5
O=C(NCc1ccco1)c1cc(-c2cccc(Cl)c2)on1,21505*,-11.5,2.9,2.6,3.0,5.0
Cc1ccc(-n2c(Cc3cccs3)nnc2SCC(=O)Nc2cccc3ccccc23)cc1,nt,nt,nt,nt,nt,18.4
SMILES,Autofluor counter,Anthrax LF inh2,SARS 3CLpro inh,BoNT A protease,BoNT F protease,CCHF vOTU inh
COc1ccc(OC)c(NC(=O)C2C3C=CC(C3)C2C(=O)NCc2ccccn2)c1 (centres undefined),21062*,-1.7,-3.5,-4.5,-8.4,13.2
COc1ccccc1Oc1coc2cc(OCC(N)=O)ccc2c1=O,3638,18.6,-1.1,0.2,40.9*,-8.9
O=C(OCc1ccccc1)c1cccc(-c2nnc(-c3ccccc3)o2)c1,23216*,-1.3,3.2,?,-3.2,-10.7
CCOC(=O)C1=NOC(C(=O)NC2CCCC2)(C(=O)c2ccc(OC)cc2)C1 (centres undefined),nt,nt,nt,nt,nt,8.5
Cc1ccc(S(=O)(=O)N2[C@@H](c3cccc(Cl)c3)C(C(=O)O)=CC[C@H]2c2ccc(Cl)cc2)cc1,2911,-9.1,nt,0.1,1.2,4.6
CCOc1ccc(-c2nn(-c3ccccc3)cc2/C=C2\SC(=S)N(C3CCS(=O)(=O)C3)C2=O)cc1 (centres undefined),2755,28.8,4.7,35.8*,42.9*,-4.4
Clc1ccccc1Cn1nnc2c(NCCN3CCOCC3)ncnc21,11776,-0.1,1.8,-0.8,-3.1,-8.5
COC(=O)[C@]12C[C@H](CC(=O)NCC34CC5CC(CC(C5)C3)C4)C(=O)N(Cc3cccc4ccccc34)C1=C[C@H](C(C)(C)C)O[C@@H]2C,nt,nt,nt,nt,nt,20.9
Cc1[nH]nc(N=CC2=C(O)CC(c3ccco3)CC2=O)c1-c1ccc(Cl)cc1 (centres undefined),23437*,-0.6,0.5,-3.4,-3.6,-29.2
O=C(Nc1cccc2ccccc12)OC[C@@H]1CSCCS(=O)(=O)N1,nt,nt,nt,nt,nt,-4.1
CCOC(=O)C1=C(Cc2ccc(Cl)cc2)C(=O)c2ccccc2C1=O,23250*,-9.0,0.6,2.9,-9.9,nt
O=C(C(=O)N1CCC(CNS(=O)(=O)c2ccccc2)CC1)c1cc2ccccc2o1,nt,nt,nt,nt,nt,-0.8
Cc1cc(NC(=O)c2cccc(Cl)c2)n[nH]1,3421,-2.3,nt,-0.3,-5.7,13.4
Cc1cc(C(=O)OCCCN(C)C2CN(Cc3cn(Cc4ccccc4C(F)(F)F)nn3)S(=O)(=O)C2)no1 (centres undefined),nt,nt,nt,nt,nt,-7.3
CCCOc1cc(C)c(S(=O)(=O)NCCOC)cc1C,21763*,-0.8,2.4,-7.3,-7.4,5.0
Cc1ccc(-c2nc3ncccn3c2NC(=O)Nc2ccc(OC(F)(F)F)cc2)cc1,nt,nt,nt,nt,nt,-1.8
O=C(N1CCOCC1)N1CCCC(c2nc(-c3cccs3)no2)C1 (centres undefined),20689*,0.8,-8.5,0.0,-0.4,-8.3
Nc1nc(SCC(=O)O)[nH]c(=O)c1NC(=O)c1ccco1,6914,-1.3,3.3,-2.3,-5.9,10.3
O=C(c1ccco1)N1CCCC(c2nc(-c3ccc(S(=O)(=O)NCc4ccccc4)cc3)no2)C1 (centres undefined),22212*,0.5,-0.3,2.1,0.9,2.4
Cc1ccc(CNC(=O)C2CC(=O)N(CCC(C)C)C2)cc1 (centres undefined),3500,0.7,-3.9,0.1,-1.8,9.1
COCCNC(=O)CSc1nc2cc(OC)c(OC)cc2c(=O)n1Cc1ccco1,16515*,-1.6,-12.2,?,18.5,5.8
CCN(C1CCCCC1)S(=O)(=O)c1ccc(C(=O)O)cc1,23470*,-1.8,-0.9,-0.3,-1.7,-7.4
O=c1onc(-c2ccccc2)n1Cc1ccc([N+](=O)[O-])cc1,2987,4.1,nt,-0.2,-0.8,4.0
Cc1cc(NC(=O)CSc2nnc(-c3ccco3)n2Cc2ccco2)no1,19201*,-9.7,-1.4,1.4,3.4,-0.8
C[C@H](O)[C@@H]1CN2CCc3ccc(N4CCOCC4)cc3[C@@H]2C[C@@H]1N(C)C(=O)c1ccccc1F,nt,nt,nt,nt,nt,-3.7
Cc1ccc(OCc2nnc(SCC(=O)Nc3ccccc3-c3ccccc3)n2Cc2ccco2)cc1,nt,nt,nt,nt,nt,9.9
